Test results published in PubChem BioAssay (Tox21).
Records with an inconclusive call do not appear. A number with no mark means an inactive call. Calls follow the shape of the dose curve; as a rule, active = well fitted cell-killing curve with a large enough effect in the repeat runs; inconclusive = weak or mixed curves, or effect the other way; inactive = flat fitted curve, though single readings scatter.

Assay: qHTS assay to identify small molecule antagonists of the constitutive androstane receptor (CAR) signaling pathway - cell viability counter screen (AID 1224837); also: nearly all actives have a fitted effect of over 45% in size
Conditions: HepG2-CYP2B6-hCAR viability, CellTiter-Fluor, 23 h, co-treated with 50 nM CITCO; series mostly up to 92.4 µM; activity change, negative = cytotoxicity: at the top concentration
Excerpt: National Center for Advancing Translational Sciences [NCATS]
NIH Chemical Genomics Center [NCGC]
U.S. Environmental Protection Agency [EPA]
National Institutes of Environmental Health Sciences [NIEHS]
National Toxicology Program [NTP]
U.S. Food and Drug Administration [FDA]
The constitutive androstane receptor (CAR) is a nuclear receptor which regulates multiple drug metabolizing enzymes (DMEs) and transporters. Activating CAR will generally increase the transcription and subsequent translation of CYP2B6 and CYP3A4. These two DMEs represent about 50% of the drug metabolizing potential in the body. When CAR is deactivated, the metabolizing potential in the body will decrease, subsequently increasing the toxicity in the body or lowering the therapeutic potential of a pro-drug. Recently, there have also been studies performed indicating CARs role in energy metabolism and cancer therapy. Therefore, inhibiting CARs activity could have a potential effect on diabetes and cancer. Identifying environmental toxins and compounds which modulate CAR, through the use of the Tox21 10K compound collection, will be an important step in determining the toxicity and potential therapeutic effects these factors will have on the human body. To differentiate true CAR antagonists from cytotoxic substances, the assay is multiplexed with a cell viability assay.
Tox21 Assay Protocol Summary:
A double-stable (hCAR and CYP2B6-2.2kb) transfected cell line, derived from human hepatoma (HepG2) cells, was utilized for the duration of the quantitative high-throughput screens. The HepG2-CYP2B6-hCAR cells were dispensed at 2500 cells/4 uL/well in 1536-well white solid bottom plates using a Multidrop Combi. After the assay plates were incubated at 37 C/5% CO2 for 4 hrs, 23 nL of compounds at 15 concentrations (from 5-48 columns) or positive control (from 1 to 4 columns) were transferred to the assay plates using a Pintool station. One uL of CITCO (final concentration = 50 nM) was added, using a Flying Reagent Dispenser, inside each well. After a 23 hr incubation period at 37 C/5% CO2, 1 uL of CellTiter-Fluor reagent was added into each well of the assay plates using a Flying Reagent Dispenser. The fluorescence intensity in the plates was then measured using a ViewLux plate reader.
% is scaled to controls: 0 for no effect and ±100 for the full control effect.

SMILES | activity change, negative = cytotoxicity
O=C1c2ccccc2C(=O)N1CO | 1.15%
CC(C)(C)c1ccc(C(=O)CCCCl)cc1 | 5.38% [at 42.5 µM]
O=C(OOC(=O)c1ccccc1)c1ccccc1 | 10.9% [at 42.5 µM]
O=Cc1ccccc1S(=O)(=O)O | -0.663%
CCCCCCCCCCCCCCCC(=O)OC | -4.04% [at 19 µM]
COCCCOc1cc(C[C@@H](C[C@H](N)[C@@H](O)C[C@H](C(=O)NCC(C)(C)C(N)=O)C(C)C)C(C)C)ccc1OC | 2.16% [at 42.5 µM]
CC(O)CCCCn1c(=O)c2c(ncn2C)n(C)c1=O (stereo not given) | 1.6% [at 42.5 µM]
Cc1ccc(S(=O)(=O)NC(=O)NN2CC3CCCC3C2)cc1 (stereo not given) | 10.3% [at 42.5 µM]
COC(=O)c1ccc(C(=O)O)cc1 | -0.733%
Cc1nnc(C(=O)NC(C)(C)c2nc(C(=O)NCc3ccc(F)cc3)c(O)c(=O)n2C)o1 | 14.7% [at 42.5 µM]
CC1(C)S[C@@H]2[C@H](NC(=O)Cc3ccccc3)C(=O)N2[C@H]1C(=O)O (tested in a mixture with another compound) | 3.55% [at 42.5 µM]
C[C@@H]1CC[C@@]2(OC1)O[C@H]1C[C@H]3[C@@H]4CC[C@H]5C[C@@H](O)CC[C@]5(C)[C@H]4CC(=O)[C@]3(C)[C@H]1[C@@H]2C | 4.92% [at 8.39 µM]
CO/N=C(\C(=O)O)c1csc(NC(=O)CCl)n1 | 11.2% [at 42.5 µM]
CC(=O)OC1CCC(C(C)(C)C)CC1 (stereo not given) | -2.92%
CCCCCC(CC)OC(=O)CCCOc1ccc(Cl)cc1Cl (stereo not given) | 5.89%
COc1cc(S(N)(=O)=O)cc(C(=O)O)c1OC | 6.13% [at 42.5 µM]
Nc1nc(Cl)cc(Cl)n1 | 2.43%
CC[N+](C)(CC)CC | 3.78%
CCCC(C)C(O)CC (stereo not given) | 0.531%
O=C(O)CCCCCCCCCC(=O)O | -0.793%

SMILES | activity change, negative = cytotoxicity
O=C1Nc2ccccc2C1=O | 1.17%
C=CCON/C(CCC)=C1\C(=O)CC(C)(C)C(C(=O)OC)=C1O | -16.7%
Cc1ccc(N)nc1 | -0.0635%
CCCCN(CCCC)CCCCCCN(CCCC)CCCC | -3.95%
CC(C)(C)OC=O | 6.93%
NC[C@H]1O[C@H](O[C@H]2[C@H](O)[C@@H](O[C@H]3O[C@H](CO)[C@@H](O)[C@H](N)[C@H]3O)[C@H](N)C[C@@H]2N)[C@H](N)[C@@H](O)[C@@H]1O | -13.6% [at 19 µM]
COc1cc(NS(=O)(=O)c2ccc(N)cc2)ncn1 | -2.83% [at 42.5 µM]
CC(C)(C)C(=O)NCCCC(=O)O | 0.717% [at 42.5 µM]
CC(C)=CCC/C(C)=C\C#N | 10.1%
O=c1c(O)c(O)c1=O | 0.89%
Cc1cc(O)c(Cl)cc1C | 2.89%
CC(O)C(CO)C(C)O (stereo not given) | -2.16%
CCC(C)SSC(C)CC (stereo not given) | -1.37%
O=C(O)Cc1ccccc1Oc1ccc(Cl)cc1Cl | 6.49% [at 42.5 µM]
CCO[Si](CC(C)C)(OCC)OCC | 9.04%
C=CC(C)(CCC=C(C)C)OC(=O)C(C)C (stereo not given) | -9.26%
CC(=O)OCC(=O)[C@@]1(O)CC[C@H]2[C@@H]3CCC4=CC(=O)C=C[C@]4(C)[C@H]3[C@@H](O)C[C@@]21C | 4.86% [at 42.5 µM]
CC(=O)c1c(C)cc(C(C)(C)C)cc1C | 1.35%
c1cc2ccc3ccc4ccc5cccc6c(c1)c2c3c4c56 | 2.07% [at 3.26 µM]
C/C(Cl)=C/CCl | 8.6%
